Consider 25 compounds from PubChem BioAssay AID1478 (National Center for Advancing Translational Sciences (NCATS), 2009).

The whole screen tested about 200,000 compounds, of which about 860 (0.43%) were called active. Many of the other results were omitted from the sample, so actives are more common in it than they were. Values without a mark were called inactive. Calls come from the whole dose curve; as a rule, active = well fitted inhibition curve with a large enough effect; inconclusive = small, poorly fitted or top-dose-only effect; inactive = flat fitted curve, though single readings scatter.
Potency is the fitted concentration of half-maximal effect.

For the assay, the target named is Cruzipain (Trypanosoma cruzi) (UniProt P25779). Nature of the assay: qHTS Assay for Promiscuous and Specific Inhibitors of Cruzain (with detergent). Note: nearly all actives have a fitted effect of over 40% in size. To be noted: purified cruzain, Z-FR-AMC fluorescence, 0.01% Triton. Here is the method: Cruzain (3.4.22.51) is a cysteine protease from the tropical parasite Trypanosoma cruzi. Dual qHTS experiment was performed against the NCGC compound collection in order to 1) identify novel inhibitors of the enzyme and 2) profile the compound collection for promiscuous inhibitors operating via colloidal aggregation (by performing detergent-free and detergent-containing comparison screens). Cruzain was assayed by the use of fluorogenic coumarin-based substrate Z-FR-AMC: proteolytic cleavage releases AMC, whose fluorescence is measured at 360 nm excitation and 450 nm emission. Purified cruzain was supplied by the labs of Prof. James McKerrow and Brian Shoichet, UC San Francisco.
Sequence of Cruzipain (Trypanosoma cruzi) (P25779 123-467 limits assumed): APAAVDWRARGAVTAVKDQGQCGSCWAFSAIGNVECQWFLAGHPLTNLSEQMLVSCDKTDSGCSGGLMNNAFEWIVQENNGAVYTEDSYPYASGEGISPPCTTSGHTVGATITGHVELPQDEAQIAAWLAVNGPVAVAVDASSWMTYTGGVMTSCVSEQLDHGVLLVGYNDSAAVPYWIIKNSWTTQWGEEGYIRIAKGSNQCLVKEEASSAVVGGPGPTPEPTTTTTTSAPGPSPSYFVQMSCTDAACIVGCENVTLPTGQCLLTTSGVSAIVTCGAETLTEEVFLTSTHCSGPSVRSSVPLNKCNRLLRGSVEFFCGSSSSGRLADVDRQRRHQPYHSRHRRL
This assay had 0.01% Triton X-100 concentration. See also releated assay "qHTS Assay for Promiscuous and Specific Inhibitors of Cruzain (without detergent)" with 0.00005% Triton X-100.
See following references for additional details:
Assay Provider: Shoichet, Brian; University of California, San Fancisco
Screening Center PI: Austin, C.P.
Screening Center: NIH Chemical Genomics Center [NCGC]
Buffer: 100 mM Sodium Acetate, pH 5.5, 5 mM DTT, Triton X-100 concentration: 0.01%.
Buffer in columns 3 and 4 as negative control (no enzyme).
Substrate solution: 2 uM final concentration of Z-FR-AMC (catalog number I-1160, Bachem) dispensed throughout the plate.
Enzyme: 1.5 nM Cruzain final concentration in columns 1, 2, 5-48. Column 1 is neutral (100% activity). Column 2 contained titration of covalent inhibitor K11777, starting concentration 1 mM, then 1:2 dilution in duplicate).
Three uL of enzyme or buffer were dispensed to 1536-well Greiner black solid bottom plates. Compounds and controls (23 nL) were transferred via Kalypsys PinTool. The plates were incubated for 15 min at room temperature, and then 1 uL of substrate solution was added to start the reaction. The plates were immediately transferred to and read 4 times every 30 seconds for 2 min on ViewLux High-throughput CCD imager (Perkin-Elmer) using 360 nm excitation and 450 nm emission fluorescence protocol. The fluorescence intensity difference between the third and the first time points (time lapse of 60 seconds) was used to compute reaction progress.
For orientation: qHTS replaces the single test concentration by a dilution series.
For `CCC(=O)NCCc1nc2ccccc2n1CC`, the max response, negative = inhibition is 4.89%.

With `O=C(COC(=O)[C@H](Cc1ccccc1)NC(=O)c1cccs1)Nc1cc(F)ccc1F`, the Potency was 20 µM (active).

As to `Clc1ccccc1CSc1nnc(-c2ccco2)c(-c2ccco2)n1`, the Potency is 25.1 µM (active).

Regarding `CCC(=O)N1CCc2cc(CNS(=O)(=O)c3ccc(Br)s3)ccc21`, the max response, negative = inhibition was -0.767%.

As for `COc1ccc(-c2c3c(=O)n(C)c(=O)n(C)c3cn2-c2cccc(OC)c2)cc1`, the max response, negative = inhibition is -3.29%.

`Cc1ccc(C)c(Cn2c(CCCNC(=O)C3CCCCC3)nc3ccccc32)c1`: the max response, negative = inhibition is -3.31%.

Take `COc1ccccc1NC(=O)C(=O)c1cc(C)n(-c2ccccc2F)c1C`: the max response, negative = inhibition was -2.07%.

For `COc1ccc(OCCCn2c(C)nc3cc(C)c(C)cc32)cc1`, the max response, negative = inhibition was -3.67%.

Consider `Cc1ccccc1CSCCNC(=O)C1CCN(S(=O)(=O)Cc2ccccc2)CC1`, for which the max response, negative = inhibition is -4.58%.

On to `CC(=O)CCC(=O)c1ccc2ccccc2c1`, for which the max response, negative = inhibition was -3%.

As to `Cc1ccc(-n2ncc3c(NCCCn4ccnc4)ncnc32)cc1Cl`, the max response, negative = inhibition was -0.0419%.

In the case of `CCc1ccccc1NC(=O)Cc1ccc(NC(=O)N2CCCCc3ccccc32)cc1`, the max response, negative = inhibition is -5.61%.

As for `Cc1ccc(SCCC(=O)OCC(=O)Nc2ncc(Cl)cc2Cl)cc1`, the Potency is 25.1 µM (active).

With `O=C(C1COc2ccccc2O1)N(Cc1cccnc1)c1nc2c(F)cc(F)cc2s1` (stereo not given), the max response, negative = inhibition was -3.06%.

Turning to `CCOC(=O)c1ccc(CSc2nnc3cc(C)c4ccccc4n23)cc1`, the max response, negative = inhibition was -5.57%.

`COc1ccc(CC(=O)NCCc2sc3nc(-c4ccc(OC)cc4)nn3c2C)cc1`: the max response, negative = inhibition was -3.58%.

Regarding `CCOc1ccc(-c2nonc2NC(=O)c2oc3ccc(C)cc3c2C)cc1OCC`, the max response, negative = inhibition is -1.93%.

Consider `c1ccc(CSc2nnc(-c3ccco3)c(-c3ccco3)n2)cc1`, for which the Potency is 14.1 µM (active).

In the case of `Clc1ccccc1SCc1nc2ccccc2[nH]1`, the max response, negative = inhibition was -1.73%.

Turning to `O=C(CNC(=O)c1ccco1)OCC(=O)c1ccccc1`, the max response, negative = inhibition was -1.99%.

`CCCCn1c(CCCNC(=O)CC)nc2ccccc21`: the max response, negative = inhibition is -2.07%.

`O=C1CCCc2cc(S(=O)(=O)N3CCCC(C(=O)NCc4ccccc4)C3)ccc2N1` (stereo not given): the max response, negative = inhibition is -1.43%.

As for `O=C(CSc1nc2nccnc2c(=O)n1CCc1c[nH]c2ccccc12)Nc1ccccc1F`, the max response, negative = inhibition was -2.4%.

Consider `Cc1cccn2c(=O)c3cc(C(=O)NC(C)c4ccccc4)c(=N)n(CCCO)c3nc12` (stereo not given), for which the max response, negative = inhibition is -22.8%.

`O=C(CSc1ncc(S(=O)(=O)c2ccc(Br)cc2)c(=O)[nH]1)Nc1ccc2c(c1)OCCO2`: the max response, negative = inhibition is -23.7%.
